Results filed as inconclusive are left out. The source made the active and inactive calls. Rule for the calls, unless noted: active = hit-call score of the fitted dose curve at least 0.9, where 1 is the maximum; inconclusive = response in the unintended direction; inactive = score below 0.9.
Legend:
[1] = read-out: Thyroid Hormone Responsive (THRSP), THRSP (gene 7069); assay: LTEA_HepaRG_THRSP: Life Technologies and Expression Analysis (LTEA) Assay for Thyroid Hormone Responsive (THRSP) using HepaRG (AID 2283536; active = hit-call score of the fitted dose curve at least 0.9, where 1 is the maximum; inactive = score below 0.9); conditions: mRNA level, 48 h; actives raise or lower the signal
Summary of the method: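 mRNA induction or loss relative to 0.5% DMSO vehicle was fitted bidirectionally across an eight-point curve whose highest exposure was 100 uM. Human HepaRG liver cells received chemicals in duplicate over 48 h before RNA extraction.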

[2] = read-out: UDP glucuronosyltransferase (UGT1A1), UGT1A1 (gene 54658); assay: LTEA_HepaRG_UGT1A1: Life Technologies and Expression Analysis (LTEA) Assay for UDP glucuronosyltransferase (UGT1A1) using HepaRG (AID 2283538; active = hit-call score of the fitted dose curve at least 0.9, where 1 is the maximum; inactive = score below 0.9); conditions: mRNA level, 48 h; actives raise or lower the signal
Summary of the method: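 Readout is UGT1A1 transcript level by qRT-PCR, normalized to three housekeeping genes, after 48 h chemical treatment of HepaRG cells. Concentrations ran from 100 uM down in half-log steps with 0.5% DMSO, and gain or loss relative to DMSO was fitted.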

[3] = read-out: UDP glucuronosyltransferase (UGT1A6), UGT1A6 (gene 54578); assay: LTEA_HepaRG_UGT1A6: Life Technologies and Expression Analysis (LTEA) Assay for UDP glucuronosyltransferase (UGT1A6) using HepaRG (AID 2283539; active = hit-call score of the fitted dose curve at least 0.9, where 1 is the maximum; inactive = score below 0.9); conditions: mRNA level, 48 h; actives raise or lower the signal
Summary of the method: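 HepaRG, 48 h post-plating switch to serum-free induction medium; chemical 48 h, 100 uM top, half-log x8, duplicate, 0.5% DMSO. Phenobarbital 1mM induction control. UGT1A6 mRNA by TaqMan qRT-PCR; gain/loss fit vs DMSO.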

[4] = read-out: X-box binding protein 1 (XBP1), XBP1 (gene 7494); assay: LTEA_HepaRG_XBP1: Life Technologies and Expression Analysis (LTEA) Assay for X-box binding protein 1 (XBP1) using HepaRG (AID 2283540; active = hit-call score of the fitted dose curve at least 0.9, where 1 is the maximum; inactive = score below 0.9); conditions: mRNA level, 48 h; actives raise or lower the signal
Summary of the method: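 Transcript levels of XBP1, measured by qRT-PCR and normalised to three housekeeping genes, were fitted bidirectionally relative to 0.5% DMSO controls. Human HepaRG cells received eight-point half-log dilutions from 100 uM for 48 h.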

[5] = LTEA_HepaRG_LDH_cytotoxicity: Cytotoxicity Assessment in the Life Technologies and Expression Analysis (LTEA) Assay (AID 2283563);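 for AC50: LDH activity released into spent culture medium as a marker of cell death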
Summary of the method: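 Cells were thawed and plated for 48 h. Medium was then replaced with serum-free induction medium. Chemicals (8 half-log points, maximum 100 uM, 0.5% DMSO) were added in duplicate for 48 h, after which spent medium was assayed for LDH.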

[6] = ATG_XTT_Cytotoxicity: Cytotoxicity Assessment in the Attagene TRANS-FACTORIAL HepG2 Assay (AID 2283584)
Summary of the method: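 Cells: human HepG2, transiently transfected with MRTU reporter constructs. Exposure 24 h. Readout: XTT, cell number. Baseline/neg ctrl DMSO; loss-of-signal scored.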

[7] = Tanguay_ZF_120hpf_MORT_legacy: (Legacy) Oregon State University Tanguay Lab 120 Hour Post-fertilization zebrafish Assay for Mortality (AID 2283633)
Summary of the method: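 5D WT zebrafish, chorion removed 4 hpf; 1 embryo/well from 6 hpf; static exposure to 120 hpf, 28C, dark, sealed. Final DMSO 0.64%. Readout: binary mortality, brightfield, 24 + 120 hpf; DMSO as negative control.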

[8] = Tanguay_ZF_120hpf_YSE_legacy: (Legacy) Oregon State University Tanguay Lab 120 Hour Post-fertilization zebrafish Assay for Yolk Sac Edema (AID 2283634);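 for AC50: actives raise the incidence of yolk sac edema above the DMSO baseline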
Summary of the method: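 Dechorionate (pronase, 4 hpf) → place one 6 hpf embryo per well → static compound exposure, sealed and foil-covered, 28C, to 120 hpf → record yolk sac edema as present or absent. Final DMSO 0.64%.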

[9] = Tanguay_ZF_120hpf_AXIS_legacy: (Legacy) Oregon State University Tanguay Lab 120 Hour Post-fertilization zebrafish Assay for Body Axis Malformation (AID 2283635)
Summary of the method: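 Chorion is removed with pronase at 4 hpf, then single 6 hpf embryos are dosed (final DMSO 0.64%) and held statically at 28C in sealed, foil-covered plates. At 120 hpf body axis malformation is recorded as present or absent.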

[10] = Tanguay_ZF_120hpf_EYE_legacy: (Legacy) Oregon State University Tanguay Lab 120 Hour Post-fertilization zebrafish Assay for Eye Malformation (AID 2283636)
Summary of the method: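 Read-out is binary presence or absence of eye malformation, scored by brightfield microscopy at 120 hpf. Single larvae were exposed from 6 hpf in embryo medium containing 0.64% DMSO, with DMSO as baseline.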

[11] = Tanguay_ZF_120hpf_SNOU_legacy: (Legacy) Oregon State University Tanguay Lab 120 Hour Post-fertilization zebrafish Assay for Snout Malformation (AID 2283637)
Summary of the method: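 Snout malformation read as a yes/no call on brightfield images of 120 hpf larvae (Tropical 5D strain). Static exposure began at 6 hpf on dechorionated embryos in 0.64% DMSO, with gain of signal analysed versus DMSO controls.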

[12] = read-out: Cellular tumor antigen p53 (Homo sapiens) (UniProt P04637); assay: LTEA_HepaRG_TP53: Life Technologies and Expression Analysis (LTEA) Assay for Tumor Protein P53 (TP53) using HepaRG (AID 2283537; active = hit-call score of the fitted dose curve at least 0.9, where 1 is the maximum; inactive = score below 0.9); conditions: mRNA level, 48 h; actives raise or lower the signal
Summary of the method: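 HepaRG, 48 h exposure, top 100 uM, half-log 8-point, 0.5% DMSO vehicle, duplicates. Read: TP53 mRNA by TaqMan qRT-PCR, normalised to ACTB/GAPDH/POLR2A; bidirectional fit vs DMSO.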

[13] = TOX21_p53_BLA_p2_viability: Viability Assessment in the Tox21 HCT-116 p53 Agonism Beta-lactamase Assay, Phase 2 (AID 2283591);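 note: compound exposure lasted 16 h at 37 °C; actives lower the ATP signal meaning cytotoxicity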
Summary of the method: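 Cytotoxicity readout: CellTiter-Glo ATP luminescence, 30 min at room temperature, after the beta-lactamase read. Cells were HCT116 exposed 16 h at 37C to compounds pin-transferred at 217-fold dilution from DMSO stocks.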

[14] = TOX21_p53_BLA_p3_viability: Viability Assessment in the Tox21 HCT-116 p53 Agonism Beta-lactamase Assay, Phase 3 (AID 2283593);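 note: cells exposed to compound for 16 h before reading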
Summary of the method: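 Cellular ATP was quantified by CellTiter-Glo luminescence, read after 30 min at room temperature. Beforehand, HCT116 cells (4000/well) received compound 5 h post-seeding, 217-fold diluted from DMSO, then incubated 16 h at 37C.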

[15] = TOX21_p53_BLA_p4_viability: Viability Assessment in the Tox21 HCT-116 p53 Agonism Beta-lactamase Assay, Phase 4 (AID 2283597);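 note: hits lower the luminescence signal meaning cytotoxicity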
Summary of the method: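 Cells plated, 5 h pre-incubation; DMSO compounds pinned (217-fold dilution); 16 h, 37C/5% CO2; CCF4-AM 2 h RT; CellTiter-Glo 30 min RT; luminescence read.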

[16] = target: Cellular tumor antigen p53 (Homo sapiens) (UniProt P04637); assay: TOX21_p53_BLA_p5_ratio: Tox21 HCT-116 p53 Agonism Beta-lactamase Assay, Ratio, Phase 5 (AID 2283599)
Sequence of Cellular tumor antigen p53 (Homo sapiens) (P04637 whole entry, looked up): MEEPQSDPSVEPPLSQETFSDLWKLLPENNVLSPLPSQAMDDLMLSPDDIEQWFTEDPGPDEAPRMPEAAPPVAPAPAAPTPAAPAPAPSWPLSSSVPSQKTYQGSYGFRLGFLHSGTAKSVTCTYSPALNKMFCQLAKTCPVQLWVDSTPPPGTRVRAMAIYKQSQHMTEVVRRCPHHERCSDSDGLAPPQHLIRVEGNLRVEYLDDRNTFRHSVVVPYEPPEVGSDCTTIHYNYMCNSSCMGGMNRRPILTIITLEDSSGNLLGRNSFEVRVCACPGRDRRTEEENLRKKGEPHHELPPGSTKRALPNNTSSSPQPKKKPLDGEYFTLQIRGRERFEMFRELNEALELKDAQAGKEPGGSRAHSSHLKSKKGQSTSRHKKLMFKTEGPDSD
Summary of the method: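 Beta-lactamase reporter ratio (blue 460 nm over green 530 nm, 405 nm excitation) after 2 h CCF4-AM loading, in HCT-116 cells exposed 16 h at 37 C to compounds pinned at 217-fold dilution. Increases relative to DMSO baseline scored.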

[17] = target: Cellular tumor antigen p53 (Homo sapiens) (UniProt P04637); assay: TOX21_p53_BLA_p4_ratio: Tox21 HCT-116 p53 Agonism Beta-lactamase Assay, Ratio, Phase 4 (AID 2283601)
Summary of the method: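 Signal is the blue/green (460nm/530nm) ratio of cleaved versus uncleaved CCF4-AM substrate, read after 2 h substrate loading. Cells were HCT116 carrying the p53-responsive beta-lactamase reporter, dosed 16 h at 37C, 5% CO2; CellTiter-Glo measured in parallel.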

[18] = target: Cellular tumor antigen p53 (Homo sapiens) (UniProt P04637); assay: TOX21_p53_BLA_p2_ratio: Tox21 HCT-116 p53 Agonism Beta-lactamase Assay, Ratio, Phase 2 (AID 2283592)
Summary of the method: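 HCT116 p53-bla; 4000 cells/well; 5 h pre-incubation; cpd in DMSO, 217-fold dilution; 16 h 37C/5% CO2; CCF4-AM 2 h RT; Ex 405, Em 460/530 ratio; DMSO = baseline; positive fitting direction.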

[19] = target: Cellular tumor antigen p53 (Homo sapiens) (UniProt P04637); assay: TOX21_p53_BLA_p3_ratio: Tox21 HCT-116 p53 Agonism Beta-lactamase Assay, Ratio, Phase 3 (AID 2283596)
Summary of the method: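 HCT116 p53-bla cells (4000/well) given compound in DMSO (217-fold dilution) after 5 h, incubated 16 h at 37C. CCF4-AM substrate 2 h at room temperature; 460/530 nm emission ratio, gain fitted against DMSO.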

[20] = TOX21_p53_BLA_p5_viability: Viability Assessment in the Tox21 HCT-116 p53 Agonism Beta-lactamase Assay, Phase 5 (AID 2283600)
Summary of the method: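 4000 cells/well; 5 h pre-incubation; DMSO compounds pin-transferred, 217-fold dilution; 16 h, 37C/5% CO2; CCF4-AM 2 h RT; CellTiter-Glo 30 min RT; luminescence.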

Measured: AC50

CN(C)[C@@H]1C(=O)C(C(N)=O)=C(O)[C@@]2(O)C(=O)C3=C(O)c4c(O)cccc4[C@@](C)(O)[C@H]3[C@H](O)[C@@H]12
inactive: [1] | [2] | [3] | [4] | [5] | [6] | [7] | [8] | [9] | [10] | [11]

CCNc1nc(Cl)nc(NC(C)(C)C#N)n1
active: [2] 3.53 µM
not listed: [6] | [9] | [18] | [19] | [20]
inactive: all other assays above

COP(=O)(OC)SCn1c(=O)oc2cc(Cl)cnc21
inactive: [12] | [4] | [18] | [15] | [20] | [17] | [7] | [9]
active: [1] 73.4 µM | [2] 9.92 µM | [3] 9.92 µM | [5] 74.2 µM | [19] 49.1 µM | [16] 73.7 µM | [8] 44 µM | [10] 15.3 µM | [11] 47.5 µM

— PubChem BioAssay (EPA / NIEHS)
